Source: PubChem BioAssay (Tox21)
Where “and” joins values, the source holds several entries; their conditions need not be identical. Equal values may be shown once. Records with an inconclusive call do not appear. Where a call stands in place of a potency, no number is given. More than one record can exist for a structure, and the calls need not agree. Calls of active or inactive are those of the source. Unless noted, the call rests on the fitted dose curve.

How the values were obtained:
[1] = target: Gonadotropin-releasing hormone receptor (Homo sapiens) (UniProt P30968); experiment: Human gonadotropin-releasing hormone receptor (GnRHR) small molecule agonists, calcium flux assay in GnRHR-HEK293 cells (AID 1920063); further: nearly all actives have a fitted effect of over 35% in size
Chain of Gonadotropin-releasing hormone receptor (Homo sapiens) (P30968 whole entry, looked up): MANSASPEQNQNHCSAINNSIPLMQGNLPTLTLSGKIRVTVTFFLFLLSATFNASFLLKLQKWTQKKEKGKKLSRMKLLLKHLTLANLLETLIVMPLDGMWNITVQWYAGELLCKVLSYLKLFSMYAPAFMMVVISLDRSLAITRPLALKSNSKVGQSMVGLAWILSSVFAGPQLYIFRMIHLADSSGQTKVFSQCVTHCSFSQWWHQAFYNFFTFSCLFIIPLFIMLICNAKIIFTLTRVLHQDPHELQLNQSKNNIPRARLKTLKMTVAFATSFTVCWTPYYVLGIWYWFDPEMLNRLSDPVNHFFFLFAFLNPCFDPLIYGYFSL
How it was run: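 GnRHR-HEK293, 1500 cells/well, 18 h 37 C/5% CO2; Ca dye 1 h 37 C; cpd pinned (DMSO), agonist mode; kinetic FL 480/540, 3 min, 1 s reads; 15 conc, n=3.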

[2] = target: KiSS-1 receptor (Homo sapiens) (UniProt Q969F8); experiment: Human kisspeptin (KISS1R) small molecule agonists, calcium flux assay in KISS1R-HEK293 cells (AID 1920064; active means well fitted activation curve with a large enough effect in the repeat runs)
Chain of KiSS-1 receptor (Homo sapiens) (Q969F8 whole entry, looked up): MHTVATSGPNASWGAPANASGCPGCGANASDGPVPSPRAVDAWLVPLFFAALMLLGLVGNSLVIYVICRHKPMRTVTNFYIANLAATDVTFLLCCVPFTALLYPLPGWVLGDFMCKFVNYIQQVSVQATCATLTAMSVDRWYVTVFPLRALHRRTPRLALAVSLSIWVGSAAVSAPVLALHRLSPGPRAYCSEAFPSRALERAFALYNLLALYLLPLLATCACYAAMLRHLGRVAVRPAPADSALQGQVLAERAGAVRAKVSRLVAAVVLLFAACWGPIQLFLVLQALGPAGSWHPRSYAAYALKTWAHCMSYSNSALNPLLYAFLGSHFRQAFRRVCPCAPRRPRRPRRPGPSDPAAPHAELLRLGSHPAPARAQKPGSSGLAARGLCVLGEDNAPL
How it was run: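 Stable human KISS1R HEK293 line; 18 h plating, 37 C/5% CO2; calcium dye 1 h 37 C; compound pin transfer; kinetic fluorescence Ex/Em 480/540, 3 min.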

[3] = G protein-coupled receptor (GPCR) small molecule agonists, calcium flux assay: HEK293 wild type cell line counter screen (AID 1920065)
How it was run: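 Kinetic fluorescence at Ex/Em 480/540, recorded every second over 3 min, served as the read-out after compound addition. Each compound was tested at 15 concentrations in triplicate on cells pre-loaded with calcium dye for 1 h.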

[4] = p53 small molecule agonists, cell-based qHTS assay with human liver microsomes (AID 1963577);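 further: p53 response element beta-lactamase reporter cells with liver microsomes plus NADPH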
How it was run: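 HLM-supplemented p53RE-bla reporter assay: 16 h compound exposure at 37 C, microsomes and NADPH each 0.5 mg/mL final, read by fluorescence intensity.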

[5] = p53 small molecule agonists, cell-based qHTS assay with rat liver microsomes (AID 1963578)
How it was run: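 Quantitative HTS of the Tox21 10K library: p53RE-bla cells, rat liver microsomes plus NADPH at 0.5 mg/mL final each, 16 h at 37 C, beta-lactamase fluorescence detection.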

[6] = p53 small molecule agonists, cell-based qHTS assay with human liver microsomes: qHTS cell viability counter screen (AID 1963579); further: nearly all actives have a fitted effect of over 45% in size; further: potency means the concentration at half of the fitted maximal effect
How it was run: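 Viability of p53RE-bla cells is measured as CellTiter-Glo luminescence following a 16 h, 37 C incubation with compound, liver microsomes from human donors and NADPH.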

[7] = p53 small molecule agonists, cell-based qHTS assay with rat liver microsomes: qHTS cell viability counter screen (AID 1963580); further: nearly all actives have a fitted effect of over 45% in size
How it was run: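 Viability is assessed in parallel with the p53 reporter read: HCT-116 p53RE-bla cells receive compounds plus rat microsomes and NADPH (0.5 mg/mL final apiece), incubate 16 h at 37 C, and then CellTiter-Glo luminescence is recorded.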

[8] = p53 small molecule agonists, cell-based qHTS assay: qHTS cell viability counter screen (AID 1963581); further: nearly all actives have a fitted effect of over 45% in size
How it was run: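 HCT-116 p53RE-bla cells, 4,000/well, plated 5 h before compound pin transfer; 16 h at 37 C; bla substrate 2 h RT; then CellTiter-Glo, 30 min RT, luminescence.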

[9] = p53 small molecule agonists, cell-based qHTS assay (AID 1963582; active means well fitted activation curve with a large enough effect in the signal ratio in the repeat runs, not every such curve was filed as active; the % refers to the signal ratio)
How it was run: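 Reporter line: p53RE-bla. Pre-incubation 5 h, 37 C, 5% CO2; compound (DMSO, pin tool) 16 h, 37 C; B/G FRET substrate 2 h RT; fluorescence intensity read.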

[10] = cAMP Responsive Elements (CRE) small molecule agonists, cell-based qHTS assay (AID 1963590)
How it was run: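 HEK 293T CRE-bla, 2,000 cells/well, 18 h preincubation 37 C/5% CO2; cpds (DMSO) pinned, 3 h; LiveBLAzer B/G FRET substrate, 2 h RT.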

[11] = cAMP Responsive Elements (CRE) small molecule antagonists, cell-based qHTS assay (AID 1963591; active means well fitted inhibition curve with a large enough effect in the signal ratio in the repeat runs, not every such curve was filed as active; the % refers to the signal ratio)
How it was run: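 Beta-lactamase reporter read by FRET substrate (LiveBLAzer B/G) after 2 h at room temperature. CRE-bla HEK293T cells had received compound plus 0.25 uM (final) NKH477 for 3 h at 37 °C.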

[12] = target: Beta-2 adrenergic receptor (Homo sapiens) (UniProt P07550); experiment: Adrenergic beta2 receptor (ADRB2) small molecule antagonists, cell-based qHTS assay (AID 1963592); further: series mostly up to about 92 µM; nearly all actives have a fitted effect of over 50% in size
Chain of Beta-2 adrenergic receptor (Homo sapiens) (P07550 whole entry, looked up): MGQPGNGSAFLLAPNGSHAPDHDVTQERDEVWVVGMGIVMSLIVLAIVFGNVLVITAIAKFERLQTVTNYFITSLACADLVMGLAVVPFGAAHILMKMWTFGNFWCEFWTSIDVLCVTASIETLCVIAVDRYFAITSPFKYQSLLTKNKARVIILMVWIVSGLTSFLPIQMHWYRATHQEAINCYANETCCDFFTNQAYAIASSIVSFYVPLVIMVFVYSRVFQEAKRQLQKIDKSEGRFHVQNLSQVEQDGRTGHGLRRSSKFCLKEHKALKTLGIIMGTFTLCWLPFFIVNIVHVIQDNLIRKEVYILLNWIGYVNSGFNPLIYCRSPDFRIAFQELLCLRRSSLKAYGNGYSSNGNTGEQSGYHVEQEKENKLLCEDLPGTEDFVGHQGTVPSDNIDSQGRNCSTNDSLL
How it was run: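 Cells (CHO, stable ADRB2 overexpression) incubated 18-20hr at 37C; compounds added from DMSO; agonist mix (1nM isoproterenol, 100uM IBMX, 25uM Ro-20-1724) added; 0.5hr RT; d2-cAMP and anti-cAMP-cryptate added; 1hr RT; 665/615 nm read.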

[13] = target: D(2) dopamine receptor (Homo sapiens) (UniProt P14416); experiment: Dopamine D2 receptor (DRD2) small molecule agonists, cell-based qHTS assay (AID 1963594); further: nearly all actives have a fitted effect of over 35% in size
Chain of D(2) dopamine receptor (Homo sapiens) (P14416 whole entry, looked up): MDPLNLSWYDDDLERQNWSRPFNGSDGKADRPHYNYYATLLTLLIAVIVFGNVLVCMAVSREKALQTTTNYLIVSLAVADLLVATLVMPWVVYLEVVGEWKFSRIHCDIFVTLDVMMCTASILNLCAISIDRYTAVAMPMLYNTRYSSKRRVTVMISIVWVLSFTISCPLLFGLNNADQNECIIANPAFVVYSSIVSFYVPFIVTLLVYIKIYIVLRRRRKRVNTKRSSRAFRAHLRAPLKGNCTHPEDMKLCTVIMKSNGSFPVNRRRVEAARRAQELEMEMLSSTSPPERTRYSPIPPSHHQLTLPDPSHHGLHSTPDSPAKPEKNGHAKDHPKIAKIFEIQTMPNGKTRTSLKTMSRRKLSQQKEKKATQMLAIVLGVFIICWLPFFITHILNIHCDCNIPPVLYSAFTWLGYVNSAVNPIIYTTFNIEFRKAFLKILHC
How it was run: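 HEK293 cells stably expressing human DRD2, pre-treated with PDE inhibitor Ro20-1724 (0.1 mM final) and compound 10 min at room temperature, then stimulated with NKH477 (200nM […]) for 30 min. cAMP read by HTRF (665/620 nm).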

[14] = target: D(2) dopamine receptor (Homo sapiens) (UniProt P14416); experiment: Dopamine D2 receptor (DRD2) small molecule antagonists, cell-based qHTS assay (AID 1963595; active means well fitted inhibition curve with a large enough effect in the signal ratio in the repeat runs, with a control signal flat; the % refers to the signal ratio)
How it was run: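 HTRF cAMP read-out at 665 and 620 nm emission (340 nm excitation). Antagonist mode: compounds were tested against 12 nM quinpirole in DRD2-HEK293 cells, with 200 nM NKH477 raising cAMP and 0.1 mM Ro20-1724 blocking its breakdown.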

[15] = target: Beta-2 adrenergic receptor (Homo sapiens) (UniProt P07550); experiment: Adrenergic beta2 receptor (ADRB2) small molecule agonists, cell-based qHTS assay (AID 1963593);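 further: CHO cells stably overexpressing human ADRB2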
How it was run: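 CHO cells stably over-expressing ADRB2 were plated overnight at 37C, then dosed with compounds plus a stimulation mix containing 100uM IBMX and 25uM Ro-20-1724 for 0.5hr at room temperature. cAMP was measured by HTRF competition, 1hr.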

[16] = target: 5-hydroxytryptamine receptor 2A (Homo sapiens) (UniProt P28223); experiment: 5-hydroxytryptamine receptor 2A (HTR2A) small molecule agonists, cell-based qHTS assay (AID 1963587); further: nearly all actives have a fitted effect of over 30% in size
Chain of 5-hydroxytryptamine receptor 2A (Homo sapiens) (P28223 whole entry, looked up): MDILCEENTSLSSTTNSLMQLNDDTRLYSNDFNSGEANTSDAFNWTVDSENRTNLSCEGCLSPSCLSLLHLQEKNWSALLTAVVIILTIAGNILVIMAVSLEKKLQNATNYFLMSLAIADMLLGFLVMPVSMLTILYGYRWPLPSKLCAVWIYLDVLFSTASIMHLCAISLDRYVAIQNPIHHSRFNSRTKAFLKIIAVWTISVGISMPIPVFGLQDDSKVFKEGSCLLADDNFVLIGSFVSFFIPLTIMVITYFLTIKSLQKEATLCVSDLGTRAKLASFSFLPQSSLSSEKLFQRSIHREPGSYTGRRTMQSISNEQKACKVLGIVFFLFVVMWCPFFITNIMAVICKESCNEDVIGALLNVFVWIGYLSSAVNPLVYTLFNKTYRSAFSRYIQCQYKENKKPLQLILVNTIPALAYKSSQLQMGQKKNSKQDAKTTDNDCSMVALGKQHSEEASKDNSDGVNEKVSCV
How it was run: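 CHO cells stably expressing human HTR2A, plated 18 h, loaded with calcium dye 1 h at 37 C. Agonist mode: compounds added and intracellular calcium fluorescence recorded kinetically for 2 min at 1 sec intervals.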

[17] = target: Muscarinic acetylcholine receptor M1 (Homo sapiens) (UniProt P11229); experiment: Cholinergic receptor muscarinic 1 (CHRM1) small molecule antagonists, cell-based qHTS assay (AID 1963588); further: nearly all actives have a fitted effect of over 40% in size
Chain of Muscarinic acetylcholine receptor M1 (Homo sapiens) (P11229 whole entry, looked up): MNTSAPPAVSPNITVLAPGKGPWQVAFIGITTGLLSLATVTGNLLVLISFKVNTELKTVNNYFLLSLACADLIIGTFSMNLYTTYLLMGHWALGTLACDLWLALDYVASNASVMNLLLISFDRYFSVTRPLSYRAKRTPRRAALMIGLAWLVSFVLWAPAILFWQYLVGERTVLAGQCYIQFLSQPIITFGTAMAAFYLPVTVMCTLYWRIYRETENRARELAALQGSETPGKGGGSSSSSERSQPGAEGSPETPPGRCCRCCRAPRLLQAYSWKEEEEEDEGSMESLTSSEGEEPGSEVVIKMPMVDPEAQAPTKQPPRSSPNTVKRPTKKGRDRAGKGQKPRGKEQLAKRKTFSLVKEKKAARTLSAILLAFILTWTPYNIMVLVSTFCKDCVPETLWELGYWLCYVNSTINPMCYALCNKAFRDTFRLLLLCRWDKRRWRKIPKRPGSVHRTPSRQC
How it was run: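 CHRM1-CHO calcium-flux assay, antagonist mode. Cells were seeded 18 h, dye-loaded 1 h at 37 C and given compound for 5 min at RT, then acetylcholine was added at 50nM. FDSS fluorescence was read 3 min; 15 concentrations, three runs.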

[18] = target: Muscarinic acetylcholine receptor M1 (Homo sapiens) (UniProt P11229); experiment: Cholinergic receptor muscarinic 1 (CHRM1) small molecule agonists, cell-based qHTS assay (AID 1963589); further: nearly all actives have a fitted effect of over 35% in size
How it was run: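 Human M1 in stable CHO line; 18 h plating, 1 h dye load 37 C; cpd added (agonist mode); Ca2+ fluorescence kinetic read, 1 s intervals; 15 conc, 3 runs.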

[19] = target: 5-hydroxytryptamine receptor 2A (Homo sapiens) (UniProt P28223); experiment: 5-hydroxytryptamine receptor 2A (HTR2A) small molecule antagonists, cell-based qHTS assay (AID 1963586); further: nearly all actives have a fitted effect of over 45% in size; further: potency means the concentration at half of the fitted maximal effect
How it was run: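 Antagonist-mode intracellular calcium assay: DOI (4 nM) added after 5 min compound pre-incubation at room temperature to dye-loaded HTR2A-CHO cells. Fluorescence followed for 3 min, sampled every second.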

| Structure (SMILES) | Potency [1] | Potency [2] | Potency [3] | Potency [4] | Potency [5] | Potency [6] | Potency [7] | Potency [8] | Potency [9] | Potency [10] | Potency [11] | Potency [12] | Potency [13] | Potency [14] | Potency [15] | Potency [16] | Potency [17] | Potency [18] | Potency [19] |
| --- | --- | --- | --- | --- | --- | --- | --- | --- | --- | --- | --- | --- | --- | --- | --- | --- | --- | --- | --- |
| C#C[C@]1(O)CC[C@H]2[C@@H]3CCC4=CC(=O)CC[C@]4(C)[C@H]3CC[C@@]21C | inactive | inactive | inactive | inactive | inactive | inactive | inactive | inactive | inactive | inactive | inactive | inactive | inactive | inactive | – | – | – | – | – |
| Oc1cccc2cccnc12 | inactive | inactive | inactive | – | – | inactive and 971 nM (active) and 913 nM (active) | – | inactive | – | inactive | inactive | inactive | inactive | inactive | inactive | – | – | – | – |
| COc1cc(OC)nc(Sc2cccc(Cl)c2C(=O)O)n1 | inactive | inactive | inactive | inactive | inactive | inactive | inactive | inactive | inactive | inactive | inactive | inactive | inactive | inactive | inactive | inactive | inactive | inactive | – |
| O=S(=O)(Cl)Cl | inactive | inactive | – | inactive | – | inactive | inactive | inactive | inactive | inactive | inactive | inactive | inactive | inactive | – | inactive | inactive | inactive | inactive |
| CCCCCCCCCCCCn1cc[n+](C)c1 | – | inactive | inactive | – | – | – | – | – | – | inactive | inactive | inactive | inactive | inactive | inactive | – | – | inactive | inactive and 33.7 µM (active) |
| COC(=O)c1ccc(CBr)cc1 | inactive | inactive | inactive | inactive | inactive | inactive | inactive | inactive | – | inactive | inactive | inactive | – | – | inactive | inactive | inactive | inactive | inactive |
| CCCCCCCCCCOC(=O)c1ccccc1C(=O)OCCCCCCCCCC | inactive | inactive | inactive | inactive | inactive | inactive | inactive | inactive | inactive | inactive | inactive | inactive | inactive | inactive | inactive | inactive | inactive | – | inactive |
| O=P(O)(O)CCCl | inactive | inactive | inactive | – | inactive | inactive | inactive | inactive | inactive | inactive | inactive | inactive | – | inactive | inactive | inactive | inactive | inactive | – |
